Experimental data reported in PubChem BioAssay.
The source made the active and inactive calls.

Key:
[1] = tested on: Plasmodium falciparum Sir2 (PF13_0152, Sir2A); assay: Plasmodium falciparum Sir2A binding compounds – biochemical, small-molecule microarray, 635 nm fluorescence, primary screen (AID 1098); conditions: fluorescence 635 nm, higher = more signal;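 also: score merges spot fluorescence intensity with its signal-to-noise ratio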
[2] = probe aDKK1 binding to arrayed compounds – biochemical, biotinylated probe, 635/667 nm fluorescence, primary screen (AID 1099); conditions: small-molecule microarray, higher = more signal;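 also: score merges 667nm spot fluorescence with signal to noise across triplicate slides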
[3] = probe aCHRDL2 binding to arrayed compounds – biochemical, biotinylated probe, 635/667 nm fluorescence, primary screen (AID 1100); conditions: small-molecule microarray, higher = more signal
[4] = change in splice reporter luminescence, either direction, cell-based, HEK293, spliceosome inhibition project, primary screen (AID 1101); conditions: HEK293 splicing luciferase reporter, 24 h, higher = more signal, called active from +8 up or from −8 down;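 also: HEK293 cells carrying a splicing-competent luciferase reporter gene; test concentration not given here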
[5] = target: Fibroblast growth factor 10 (Homo sapiens) (UniProt O15520); assay: compounds binding fibroblast growth factor 10 – biochemical, small-molecule microarray, 635 nm fluorescence, primary screen (AID 1102); conditions: FGF10 binding, fluorescence 635 nm, higher = more signal
Fibroblast growth factor 10 (Homo sapiens), sequence (O15520 whole entry, looked up): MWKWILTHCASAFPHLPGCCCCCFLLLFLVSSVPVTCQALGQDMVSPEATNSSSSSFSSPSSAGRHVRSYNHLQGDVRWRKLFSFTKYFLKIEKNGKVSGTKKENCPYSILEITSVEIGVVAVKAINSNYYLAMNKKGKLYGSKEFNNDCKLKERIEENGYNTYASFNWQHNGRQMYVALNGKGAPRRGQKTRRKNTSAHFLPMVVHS

[6] = tested on: glycogen synthase kinase-3 (GSK3A per assay name; protocol says GSK3B); assay: compounds binding glycogen synthase kinase-3 – biochemical, small-molecule microarray, 635 nm fluorescence, GSK3A, primary screen (AID 1103); conditions: fluorescence 635 nm, higher = more signal; also: the record names both GSK3A and GSK3B
[7] = target: Epidermal growth factor receptor (Homo sapiens) (UniProt P00533); assay: compounds binding epidermal growth factor receptor – biochemical, small-molecule microarray, 635 nm fluorescence, primary screen (AID 1104); conditions: EGFR binding, higher = more signal;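 also: score merges 667 nm emission intensity with spot signal to noise over triplicate slides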
Epidermal growth factor receptor (Homo sapiens), sequence (P00533 whole entry, looked up): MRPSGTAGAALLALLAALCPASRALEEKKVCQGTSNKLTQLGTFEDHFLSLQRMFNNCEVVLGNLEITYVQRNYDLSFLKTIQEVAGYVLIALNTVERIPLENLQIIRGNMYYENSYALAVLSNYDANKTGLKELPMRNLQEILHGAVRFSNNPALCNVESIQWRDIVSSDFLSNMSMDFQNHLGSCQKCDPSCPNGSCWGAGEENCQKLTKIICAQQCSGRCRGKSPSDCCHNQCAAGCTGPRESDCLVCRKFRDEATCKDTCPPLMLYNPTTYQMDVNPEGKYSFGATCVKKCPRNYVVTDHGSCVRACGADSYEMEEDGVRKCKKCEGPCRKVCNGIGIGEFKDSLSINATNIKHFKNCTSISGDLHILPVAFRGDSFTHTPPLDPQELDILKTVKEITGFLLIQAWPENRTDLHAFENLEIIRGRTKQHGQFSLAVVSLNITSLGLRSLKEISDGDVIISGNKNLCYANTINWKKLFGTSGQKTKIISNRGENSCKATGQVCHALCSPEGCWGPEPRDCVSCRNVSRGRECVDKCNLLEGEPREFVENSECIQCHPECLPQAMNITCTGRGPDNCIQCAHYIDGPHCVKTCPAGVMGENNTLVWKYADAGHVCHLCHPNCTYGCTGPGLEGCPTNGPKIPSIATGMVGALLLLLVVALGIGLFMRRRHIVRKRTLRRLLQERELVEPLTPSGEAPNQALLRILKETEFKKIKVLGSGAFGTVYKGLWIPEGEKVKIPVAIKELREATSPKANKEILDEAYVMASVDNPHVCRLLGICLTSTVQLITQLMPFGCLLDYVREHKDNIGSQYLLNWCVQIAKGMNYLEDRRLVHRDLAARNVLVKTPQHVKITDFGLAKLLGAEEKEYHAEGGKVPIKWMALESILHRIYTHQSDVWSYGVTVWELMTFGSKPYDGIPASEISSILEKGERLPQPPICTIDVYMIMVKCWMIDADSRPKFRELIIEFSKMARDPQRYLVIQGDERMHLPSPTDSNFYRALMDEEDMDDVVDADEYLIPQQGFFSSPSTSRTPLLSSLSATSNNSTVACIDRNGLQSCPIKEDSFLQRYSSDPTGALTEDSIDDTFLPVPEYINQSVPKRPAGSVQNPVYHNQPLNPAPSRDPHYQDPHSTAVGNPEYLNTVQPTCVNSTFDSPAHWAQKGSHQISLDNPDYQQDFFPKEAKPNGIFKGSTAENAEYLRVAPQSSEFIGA

[8] = target: Follistatin-related protein 3 (Homo sapiens) (UniProt O95633); assay: compounds binding follistatin-related protein 3 – biochemical, small-molecule microarray, 635 nm fluorescence, primary screen (AID 1105); conditions: FSTL3 binding, higher = more signal;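 also: score merges emission near 667 nm and signal to noise per printed spot across three slides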
Follistatin-related protein 3 (Homo sapiens), sequence (O95633 whole entry, looked up): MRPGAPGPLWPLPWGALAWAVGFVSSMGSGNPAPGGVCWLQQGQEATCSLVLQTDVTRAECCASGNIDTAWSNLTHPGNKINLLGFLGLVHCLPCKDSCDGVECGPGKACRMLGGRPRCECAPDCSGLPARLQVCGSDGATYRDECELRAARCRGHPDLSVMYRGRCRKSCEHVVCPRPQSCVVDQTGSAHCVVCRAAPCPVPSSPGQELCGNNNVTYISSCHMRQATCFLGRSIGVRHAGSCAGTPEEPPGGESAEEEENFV

[9] = target: Dickkopf-related protein 1 (Homo sapiens) (UniProt O94907); assay: small molecules binding DKK1 protein – biochemical, small-molecule microarray, 635 nm fluorescence scan, primary screen (AID 1106); conditions: higher = more signal;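 also: score merges emission near 667 nm with signal to noise over three replicate slides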
Dickkopf-related protein 1 (Homo sapiens), sequence (O94907 whole entry, looked up): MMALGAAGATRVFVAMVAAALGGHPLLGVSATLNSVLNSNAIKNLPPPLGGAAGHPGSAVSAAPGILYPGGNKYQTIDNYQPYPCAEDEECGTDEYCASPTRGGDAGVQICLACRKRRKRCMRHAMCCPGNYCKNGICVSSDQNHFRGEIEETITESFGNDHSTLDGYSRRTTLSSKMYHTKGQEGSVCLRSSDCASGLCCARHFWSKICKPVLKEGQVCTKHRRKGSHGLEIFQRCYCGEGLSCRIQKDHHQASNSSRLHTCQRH

[10] = tested on: Inhibin beta A chain (activin A); assay: small molecules binding activin A – biochemical, small-molecule microarray, 635 nm fluorescence scan, primary screen (AID 1107); conditions: INHBA, higher = more signal;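 also: mouse activin A protein probed at 4.33 µg/mL on printed slides; score merges bound-protein fluorescence near 667 nm with spot signal-to-noise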
[11] = tested on: Human papillomavirus type 1a protein E7 (residues 44-93); assay: small molecules binding HPV E7 44-93 – biochemical, small-molecule microarray, residues 44-93, 635 nm fluorescence, primary screen (AID 1108); conditions: fluorescence 635 nm, higher = more signal;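 also: E7 fragment applied at 1 µg/mL in TBST for 1 h at 4 C; score combines spot fluorescence with its signal to noise ratio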
[12] = hepatitis C replication reporter changes, two-sided – Huh7 cells, luciferase reporter, HCV replication inhibitor project, primary screen (AID 1109); conditions: Huh7 HCV replicon luciferase reporter, 48 h; higher = more signal;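 also: huh7 hepatoma cells harbouring a luciferase neomycin HCV replicon reporter; luciferase luminescence as measure of HCV replicon replication; test concentration not given here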
[13] = target: Left-right determination factor 2 (Homo sapiens) (UniProt O00292); assay: small molecules binding LEFTY2 protein – biochemical, small-molecule microarray, 635 nm fluorescence scan, primary screen (AID 1110); conditions: higher = more signal
Left-right determination factor 2 (Homo sapiens), sequence (O00292 whole entry, looked up): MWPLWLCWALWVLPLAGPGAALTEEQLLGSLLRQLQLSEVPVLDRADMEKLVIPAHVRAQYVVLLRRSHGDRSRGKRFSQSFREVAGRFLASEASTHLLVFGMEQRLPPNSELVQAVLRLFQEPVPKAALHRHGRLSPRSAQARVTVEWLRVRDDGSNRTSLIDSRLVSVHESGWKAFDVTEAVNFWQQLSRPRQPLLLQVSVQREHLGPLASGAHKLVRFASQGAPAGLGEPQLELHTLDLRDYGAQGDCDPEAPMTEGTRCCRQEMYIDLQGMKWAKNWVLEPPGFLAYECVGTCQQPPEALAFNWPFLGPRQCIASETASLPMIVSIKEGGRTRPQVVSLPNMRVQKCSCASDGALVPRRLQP

[14] = target: Calmodulin-1 (Homo sapiens) (UniProt P0DP23); assay: small molecules binding calmodulin-1 with EGTA – biochemical, small-molecule microarray, Cy5-labelled CALM1, profiling panel (AID 1111); conditions: Cy5-CALM1 binding fluorescence, higher = more signal;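 also: labelled calmodulin applied in Tris saline Tween buffer holding calcium plus EGTA and DTT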
[15] = target: Calmodulin-1 (Homo sapiens) (UniProt P0DP23); assay: small molecules binding Ca-loaded calmodulin-1 – biochemical, small-molecule microarray, Cy5-labelled CALM1, plus calcium, artefact control for SMM control-protein annotation, profiling panel (AID 1112); conditions: Cy5-CALM1 binding fluorescence, higher = more signal;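 also: score merges spot fluorescence with signal to noise from triplicate slides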
[16] = probe aWnt5a binding to arrayed compounds – biochemical, biotinylated probe, 635/667 nm fluorescence, primary screen (AID 1113); conditions: small-molecule microarray, higher = more signal;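 also: score merges 667 nm fluorescence intensity with signal-to-noise per printed feature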
[17] = probe aShh binding to arrayed compounds – biochemical, biotinylated probe, 635/667 nm fluorescence, primary screen (AID 1114); conditions: small-molecule microarray, higher = more signal;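 also: probe is biotin-labelled aShh protein from a stem cell growth factor screen; measures binding of labelled protein to compounds printed on the slide; score merges feature fluorescence at 667 nm with signal-to-noise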
[18] = probe aNog binding to arrayed compounds – biochemical, biotinylated probe, 635/667 nm fluorescence, primary screen (AID 1115); conditions: small-molecule microarray, higher = more signal;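 also: probe is biotinylated aNog protein used at 0.15 µg/mL for 1 h at 4 C; z-score combines 667 nm fluorescence of each spot with its signal to noise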
[19] = target: Torsin-1A-interacting protein 1 (Homo sapiens) (UniProt Q5JTV8); assay: compound microarray binding of lysate hLAP1 – cell lysate, small-molecule microarray, COS7 lysate, 635/667 nm fluorescence, primary screen (AID 1116); conditions: 635 nm fluorescence, higher = more signal
Torsin-1A-interacting protein 1 (Homo sapiens), sequence (Q5JTV8 whole entry, looked up): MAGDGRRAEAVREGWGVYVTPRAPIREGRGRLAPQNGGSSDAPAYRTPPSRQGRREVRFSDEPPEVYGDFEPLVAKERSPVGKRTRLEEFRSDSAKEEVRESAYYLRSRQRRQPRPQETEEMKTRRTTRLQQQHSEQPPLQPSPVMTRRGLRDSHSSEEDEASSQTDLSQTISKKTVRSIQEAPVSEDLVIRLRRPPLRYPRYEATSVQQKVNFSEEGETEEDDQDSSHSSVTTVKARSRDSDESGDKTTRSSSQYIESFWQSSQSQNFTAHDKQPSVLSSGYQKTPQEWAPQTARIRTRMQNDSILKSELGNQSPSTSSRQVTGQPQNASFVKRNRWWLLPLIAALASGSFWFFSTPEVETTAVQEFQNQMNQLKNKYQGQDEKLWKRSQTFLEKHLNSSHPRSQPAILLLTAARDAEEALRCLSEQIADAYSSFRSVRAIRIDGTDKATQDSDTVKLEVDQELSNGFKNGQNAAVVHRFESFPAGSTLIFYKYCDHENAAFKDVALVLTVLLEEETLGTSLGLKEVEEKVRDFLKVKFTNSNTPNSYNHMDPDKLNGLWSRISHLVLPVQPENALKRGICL

[20] = target: Alpha-bungarotoxin (Bungarus multicinctus) (UniProt P60615); assay: compounds binding labelled alpha-BTX control protein – biochemical, small-molecule microarray, Alexa647 label, 635/667 nm fluorescence, artefact control for SMM control protein annotation, profiling panel (AID 1117); conditions: alpha-BTX-A647 binding fluorescence, higher = more signal
Alpha-bungarotoxin (Bungarus multicinctus), sequence (P60615 whole entry, looked up): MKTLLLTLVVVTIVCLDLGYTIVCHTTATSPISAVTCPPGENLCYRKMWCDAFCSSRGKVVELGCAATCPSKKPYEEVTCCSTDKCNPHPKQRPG

Row | SMILES | composite z-score [1] | composite z-score [2] | composite z-score [3] | z-score [4] | composite z-score [5] | composite z-score [6] | composite z-score [7] | composite z-score [8] | composite z-score [9] | composite z-score [10] | composite z-score [11] | z-score [12] | composite z-score [13] | composite z-score [14] | composite z-score [15] | composite z-score [16] | composite z-score [17] | composite z-score [18] | composite z-score [19] | composite z-score [20]
1 | CCOC(=O)[C@H](Cc1ccccc1)NC(=O)CCC1CC(OC(=O)NCc2ccc3c(c2)OCO3)CC2(CCCC(COC(=O)NCc3ccccc3)O2)O1 (stereo not given in full) | 0.403 | -0.125 | -0.468 | -1.03 (inactive) | 1.02 | 0.78 | 0.361 | 1.02 | 0.606 | -0.303 | 1.33 | -1.08 | 0.619 | 0.351 | -0.298 | -0.128 | -0.0793 | 0.041 | 0.183 | 0.463
2 | CC(CCC(=O)OC[C@H]1O[C@H](C#Cc2ccccc2)C=C[C@@H]1Oc1ccc(C)cc1)=NOC[C@@H](O)[C@H]1O[C@@H]2OC(C)(C)O[C@@H]2[C@H]1O | 0.373 | -0.339 | -0.505 | 0.29 (inactive) | -0.369 | -0.579 | -1.03 | -0.638 | -0.335 | 0.302 | -0.263 | -1.13 | -0.15 | -0.873 | 0.0923 | -0.18 | -0.439 | -0.118 | 0.416 | -0.469
3 | CCOC(=O)NN=C1C[C@@H](O)[C@@H](O)[C@@H]2[C@@H]3C(=O)N(C(C)(C)C)C(=O)[C@@H]3CC[C@@H]12 | -0.241 | 0.166 | 0.599 | 0.172 (inactive) | 0.34 | -1.09 | 0.43 | -1 | -0.567 | -2.83 | -0.772 | -0.529 | 0.45 | -0.671 | -1.54 | -0.278 | -0.75 | 0.154 | -0.48 | -0.772
4 | O=C1C[C@]2(c3ccc([N+](=O)[O-])cc3)C(=O)N(CCN3CCOCC3)c3cc(CO)ccc3[C@H]2N1CC12CC3CC(CC(C3)C1)C2 | 0.39 | 0.398 | 0.793 | 0.14 (inactive) | -0.629 | 0.163 | -1 | -0.258 | -1.22 | 0.6 | -0.119 | -0.544 | -1.1 | 0.846 | 0.305 | -0.0455 | -0.0626 | -0.345 | 0.15 | 1.15
5 | CC(CCN1CCCCc2nc(C)c(C)cc21)=NOC(C)CN1CCCCc2nc(C)c(C)cc21 (stereo not given) | 1.62 | -0.142 | -0.595 | 0.127 (inactive) | 1.07 | 1.33 | 1.58 | 1.42 | 1.68 | 0.908 | 1.41 | -2.95 | 1.45 | 0.447 | -0.788 | -0.096 | -0.0709 | -0.0762 | 0.201 | 1.23
6 | CCCCCN1CC=CC23O[C@@H]4C=CCOC(=O)[C@@H]4[C@H]2C(=O)N(C(CO)C(C)C)[C@@H]3C1=O (stereo not given in full) | 0.745 | -0.183 | 0.0134 | 0.253 (inactive) | -0.512 | -0.786 | -1.07 | -0.472 | -0.426 | 0.712 | -0.516 | 0.245 | -0.518 | -0.385 | -1.07 | -0.176 | -0.276 | -0.254 | -0.0843 | -0.257
7 | CN1C(=O)[C@@]2(CCC(=O)OC(C)(C)C)N=C(c3ccc(OCCCO)cc3)O[C@H]2c2ccccc21 | 1.26 | 0.0179 | 0.457 | -0.0334 (inactive) | 0.788 | 1.33 | 0.181 | 0.529 | -0.0485 | 1.03 | 1.29 | -2.9 | -0.057 | 0.878 | -0.304 | -0.096 | 0.137 | -0.539 | 0.558 | 0.721
8 | CC(CCC(=O)OC[C@H]1O[C@H](C#Cc2ccccc2)C=C[C@@H]1Oc1ccc(C)cc1)=NOC[C@@H](O)COCc1ccco1 | 1.33 | -0.627 | -0.044 | -0.0928 (inactive) | -3.07 | -1.25 | -3.58 | -3.18 | -2.09 | -2.69 | -0.412 | -0.635 | -5.42 | -1.49 | -1.96 | -0.426 | -0.206 | -0.732 | -1.87 | -0.818
9 | Cc1ccc(C2CC=C(C(=O)O)CN2S(=O)(=O)c2ccc(C)cc2)cc1 (stereo not given) | 1.3 | 0.135 | 0.665 | -0.16 (inactive) | 0.31 | 0.834 | 0.201 | 0.338 | 0.0374 | 0.584 | 1.35 | 0.602 | -0.403 | 0.189 | 0.15 | 0.0018 | -0.271 | 0.241 | 0.743 | 0.802
10 | O=C1C[C@@H](O)[C@@H](O)[C@@H]2[C@@H]3C(=O)N(c4ccc(F)cc4F)C(=O)[C@@H]3CC[C@@H]12 | 0.341 | -0.343 | -0.602 | 0.337 (inactive) | 0.627 | 0.169 | 0.463 | 0.447 | 0.612 | 0.199 | 0.461 | 0.586 | 0.585 | -0.0799 | -0.389 | 0.441 | -0.221 | -0.22 | 0.408 | -0.157
11 | O=C1O[C@@H](c2ccccc2)[C@@H](c2ccccc2)N2[C@@H](c3ccc(O)cc3)[C@]3(C(=O)Nc4ccccc43)[C@@H](C(=O)O)[C@H]12 | 1.1 | 0.74 | 0.91 | 0.451 (inactive) | -0.0962 | 0.536 | -0.111 | -0.0238 | -0.465 | 0.385 | 1.02 | -0.996 | -0.6 | 0.64 | 0.212 | -0.174 | -0.793 | 0.0156 | 0.98 | -0.0356
